Screens from PubChem.
Most compounds without a hit are left out; they make up all but 1.3% or so of the library.
HIF act: HIF pathway transcriptional activation | U2OS HRE-luciferase reporter, luminescence; normalized: DMSO 0%, desferrioxamine 100% | activation, % at 7.5 µM (by protocol) | 300,000 tested, 0.32% active;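 active = mean activation of at least 10% of the iron chelator positive control signal, with at least half of replicates also reaching 10%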
proKLK7 act: activators of human kallikrein-7 zymogen. P49862. purified proKLK7, EDANS-DABCYL substrate fluorescence; 100% is mature enzyme control, 0% vehicle. activation, % at 7 µM. 370,000 tested, 0.9% active. AID 652039;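 active = activation above the mean of all tested compounds plus 3 SD, computed per campaign excluding outliers beyond control limits, cut at about 13% in these data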
GC-A act: GC-A (human) enzyme activation; P16066; HEK293 GC-A cells, cGMP TR-FRET, EC30 ANP; 0% at EC30 ANP, 100% saturating ANP; activation, % at 10 µM; 370,000 tested, 0.14% active; in the data active = activation above about 40%
NPR2 activator: GC-B (human) receptor activation; P20594; HEK293-GC-B cells, CNP EC30, cGMP TR-FRET; 0% at EC30 CNP, 100% saturating CNP; activation, % at 10 µM; 370,000 tested, 0.11% active; AID 1920062;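 active = activation at 10 µM reaching about 35% in either raw or pattern-adjusted values, limit read from the data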
Target sequence (P20594 whole entry, looked up): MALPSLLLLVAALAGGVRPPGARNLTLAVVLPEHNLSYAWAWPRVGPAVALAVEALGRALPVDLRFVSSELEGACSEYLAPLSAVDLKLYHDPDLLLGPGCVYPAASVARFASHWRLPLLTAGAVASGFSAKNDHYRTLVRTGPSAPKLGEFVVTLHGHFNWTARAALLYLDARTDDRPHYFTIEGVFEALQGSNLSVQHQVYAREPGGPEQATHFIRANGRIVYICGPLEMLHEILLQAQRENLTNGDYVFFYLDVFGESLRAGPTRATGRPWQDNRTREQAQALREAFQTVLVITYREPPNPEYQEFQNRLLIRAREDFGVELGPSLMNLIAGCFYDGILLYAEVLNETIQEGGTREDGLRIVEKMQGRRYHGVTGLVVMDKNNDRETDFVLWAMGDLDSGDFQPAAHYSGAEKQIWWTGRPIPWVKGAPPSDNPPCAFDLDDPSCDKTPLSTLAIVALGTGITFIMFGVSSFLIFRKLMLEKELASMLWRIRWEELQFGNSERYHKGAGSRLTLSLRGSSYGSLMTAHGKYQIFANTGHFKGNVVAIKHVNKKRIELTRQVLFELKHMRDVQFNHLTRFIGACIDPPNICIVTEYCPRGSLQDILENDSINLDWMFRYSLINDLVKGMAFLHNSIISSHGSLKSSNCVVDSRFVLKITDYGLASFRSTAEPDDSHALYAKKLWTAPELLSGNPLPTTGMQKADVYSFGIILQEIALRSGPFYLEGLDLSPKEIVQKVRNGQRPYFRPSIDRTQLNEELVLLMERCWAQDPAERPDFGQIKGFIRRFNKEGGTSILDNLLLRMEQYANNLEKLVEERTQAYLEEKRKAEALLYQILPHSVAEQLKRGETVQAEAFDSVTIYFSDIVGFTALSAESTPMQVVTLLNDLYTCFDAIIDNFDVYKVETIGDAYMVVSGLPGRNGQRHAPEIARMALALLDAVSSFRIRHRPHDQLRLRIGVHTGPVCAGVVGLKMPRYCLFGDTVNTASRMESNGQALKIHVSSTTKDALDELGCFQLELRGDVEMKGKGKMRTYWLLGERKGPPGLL
KLK7 act conf: proKLK7 activation, confirmation | purified proKLK7, EDANS-DABCYL substrate fluorescence; scaled: vehicle 0, mature enzyme 100 | 3,200 tested, 68% active | activation, % at 7 µM | shares compounds with proKLK7 act;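 active = activation, as change over the incubation, above the mean of all tested compounds plus 3 SD, cut at about 13% in these data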
EDANS interfere: counter-screen for kallikrein-7 activators: EDANS-DABCYL optical interference; 3,200 tested, 80% active; EDANS-DABCYL substrate fluorescence interference, no enzyme, 4 h; solvent 0%, active enzyme control 100%; shares compounds with proKLK7 act; activation, % at 7 µM;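 active = activation above the all-compound mean plus 3 SD, ignoring values outside control-based bounds, cut at about 4.8% in these data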;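 also: value is the 4 h activation minus the activation read at time zero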
K7 EDANS ctr: EDANS fluorescence interference in dose response, no enzyme | shares compounds with proKLK7 act | EDANS-DABCYL peptide fluorescence interference | EC50, µM | 250 tested, 20% active;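 active = compounds that raise the fluorescence signal in this interference counterscreen, with EC50 at or below 10 µM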;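 also: intact quenched peptide substrate alone read at 355 nm excitation and 520 nm emission; signal is fluorescence gain from T0 to T4 after four hours at room temperature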
Active calls of the source: *; i = inactive; . = no result given.

SMILES | HIF act | proKLK7 act | GC-A act | NPR2 activator | KLK7 act conf | EDANS interfere | others
CCOC(=O)N1CCN(S(=O)(=O)c2ccc(C(=O)Nc3sc4c(c3C(N)=O)CC(C)(C)NC4(C)C)cc2)CC1 | -1 | 57* | -2 | -1 | -33 | -5
Oc1ccc(C=Nc2ccccc2-c2nc3ccccc3[nH]2)c(O)c1 | 2 | 38* | 9 | 16 | -88 | -96
COc1ccccc1C(=O)Oc1ccc2c(c1)O/C(=C\c1ccncc1)C2=O | 1 | 15* | 9 | -6 | 36* | 38*
CCCCOC(=O)Oc1ccc2c(=O)c(Oc3cc(C)cc(C)c3)coc2c1 | 0 | 4 | 0 | 5 | . | .
CCOC(=O)c1cc2ccc3ccccc3c2oc1=O | 0 | 53* | 1 | -4 | 74* | 76*
Cn1c(-c2cc3ccc(OC(=O)C(C)(C)C)cc3oc2=O)nc2ccccc21 | 1 | 34* | 9 | 8 | 62* | 60*
CC(=O)OCCCN1CCC2(CCC(c3ccccc3)CC2)C1=O (stereo not given) | . | 0 | -3 | 7 | . | .
COc1cc(C2Nc3ccccc3C(=O)N2c2ccc(Cl)cc2)c(Cl)cc1OCC(=O)O (stereo not given) | 5 | 22* | 1 | 2 | 26* | 27*
COc1cccc(-c2ccc(CC[C@H]3O[C@H]4CC[C@@H](CO)O[C@H]4C[C@H]3NS(C)(=O)=O)cc2)c1 | . | 1 | -2 | -16 | . | .
COc1cc2cc(CN(Cc3nnnn3Cc3ccccc3)CC3CCCO3)c(=O)[nH]c2cc1OC (stereo not given) | 0 | 41* | 3 | -2 | -5 | -11
CC(C)c1ccc(/C=C2\C(=O)N(CCN3CCOCC3)C(=S)N2C)cc1 | 0 | 0 | -4 | -2 | . | .
COc1ccc(/C=C/C(=O)c2ccc(O)cc2)cc1 | 2 | 13* | -3 | 3 | 4 | 2
CCOC(=O)c1[nH]c2cc(OC)c(OC)cc2c1N | 1 | 13* | -14 | -8 | 30* | 31*
O=C(CC(=O)c1ccccc1)Nc1ccccn1 | 2 | 21* | 0 | 6 | 2 | 2
O=C(Nc1ccc(F)cc1)OCCN1CCCC12CCC(c1ccccc1)CC2 (stereo not given) | . | . | -8 | -4 | . | .
Cc1ccc(Cc2c(-c3ccco3)nc3ccc(C)cn23)cc1 | . | 0 | 10 | 13 | . | .
CN=C1S/C(=C/c2cc(C)n(-c3ccc(Cl)cc3F)c2C)C(=O)N1C | . | . | -20 | -26 | . | .
COc1cc2c(cc1OC)CN(Cc1ccc(F)cc1)CC2 | 1 | 39* | 3 | 1 | 14* | 18*
Cc1cc([N+](=O)[O-])cc(/C=N/n2c(C)nc3ccccc3c2=O)c1O | 1 | 0 | 0 | -2 | . | .
COC(=O)c1ccc2c(C)c(C(C)(C)O)[nH]c2c1 | 3 | 28* | -1 | 5 | 67* | 63*
Cn1ccc2c(-c3cncc4ccccc34)cc3c(c21)C1CCC3O1 (stereo not given) | . | 1 | -3 | 2 | . | .
Cn1c(=O)oc2cc(S(=O)(=O)N3CCN(c4cccc(C(F)(F)F)c4)CC3)ccc21 | . | 0 | -3 | 2 | . | .
COc1ccc2sc(C)cc(=O)c2c1 | . | 51* | -3 | -2 | 37* | 43*
CC(=O)Oc1ccc2ccc(=O)oc2c1 | 0 | 357* | 4 | -1 | 602* | 609*
O=C(O)c1ccccc1C(=O)c1cccc2c(F)cccc12 | . | 1 | 6 | 2 | . | .
SMILES | HIF act | proKLK7 act | GC-A act | NPR2 activator | KLK7 act conf | EDANS interfere | others
COC(=O)[C@]12C[C@H](CC(=O)NCC34CC5CC(CC(C5)C3)C4)C(=O)N(Cc3ccc(Cl)cc3Cl)C1=C[C@H](C(C)C)O[C@@H]2C1CC1 | . | 0 | -1 | 4 | . | .
COc1ccc2sc3ccccc3c(=O)c2c1 | 3 | -7 | -1 | -7 | . | .
CN1C[C@]2(C=C3CCCCC3n3c(=O)n(-c4ccccc4)c(=O)n32)N(C(=O)OCc2ccccc2)C1=NC(=O)c1ccccc1 (stereo not given in full) | . | 1 | -5 | 0 | . | .
C=C1CCC2C(C)(C)CCC[C@]2(C)[C@H]1CC1=C(O)C(=O)C(CO)=CC1=O (stereo not given in full) | . | 0 | 4 | 5 | . | .
Cc1coc2c(C)c3oc(=O)c(CCC(=O)NCCC(=O)O)c(C)c3cc12 | -2 | 8 | 0 | 0 | . | .
CCOC(=O)c1[nH]c2ccc(OC)cc2c1NC(=O)CCN1CCSCC1 | 0 | 17* | -6 | -4 | 11 | 10*
Cc1coc2c1c(C)cc1oc(=O)c(Cc3ccccc3)c(C)c12 | 0 | 0 | 2 | 7 | . | .
Cc1cc(F)ccc1C(=O)N1CCC(Oc2cccnc2)CC1 | . | -1 | 2 | 5 | . | .
CCOC(=O)C1CCN(C(c2cc3c(C)ccc(C)c3[nH]c2=O)c2nnnn2C2CCCCC2)CC1 (stereo not given) | 0 | 27* | 0 | 1 | 1 | 0
CN(CC(=O)Nc1cc(S(=O)(=O)N2CCCCCC2)ccc1Cl)Cc1ccc2c(c1)OCO2 | . | 0 | 8 | 16 | . | .
CCOC(=O)N1CCN(C(=O)Nc2ccc3nc(C)sc3c2)CC1 | -1 | -2 | 4 | -4 | . | .
O=C(Nc1ccc(F)cc1)Nc1ccccc1F | 2 | 0 | 2 | 5 | . | .
O=c1c2ccccc2c(C=NC2CCS(=O)(=O)C2)c(O)n1-c1ccccc1 (stereo not given) | 0 | 14* | -4 | -6 | 15* | 16*
O=C(Nc1ccc2[nH]c(=O)[nH]c2c1)c1c(F)c(F)c(F)c(F)c1F | 0 | 19* | 1 | 7 | 29* | 22* | K7 EDANS ctr=i
CCOc1ccc(-c2csc(N3CCC(C(N)=O)CC3)n2)cc1 | . | . | 2 | -2 | . | .
Cc1c(C(=O)N/N=C/c2ccccc2Cl)[nH][nH]c1=O | . | 0 | -4 | 1 | . | .
CN(C)CCCN(C(=O)/C=C/c1cccs1)c1nc2ccc(F)cc2s1 | . | 35* | 3 | -1 | 154* | 232*
CC[C@H](CCCc1ccccc1OC)CCS(=O)(=O)N(C)C | . | 0 | 3 | 0 | . | .
CCC(C)c1ccc(NC(=O)CSc2nnc(-c3cccc(C)c3)n2C)cc1 (stereo not given) | . | -1 | -5 | -3 | . | .
